Screening data as filed in PubChem.
ANO1 block – blocks the mouse calcium-activated chloride channel TMEM16A | HEK293 TMEM16A/YFP iodide influx fluorescence, ionomycin | normalized B-score (activity score, 25-100; higher = stronger inhibition) at 10 µM | actives 1.2% (n = 310,000) | Q8BHY3;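 active means ratio plate-corrected score three or more library SD toward inhibition, starting fluorescence score within five deviations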;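 further: score derived from kinetic fluorescence span divided by baseline fluorescence per well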
HDAC3 inhib – human HDAC3 inhibition; recombinant HDAC3, fluorogenic peptide/trypsin coupled, fluorescence; O15379; AID 2718; actives 0.15% (n = 320,000); inhibition, % at 8.3 µM; in the data active means inhibition above about 26%, passing the limit was not always enough; inconclusive means no clear call, values can overlap the other calls
Target sequence (O15379 whole entry, looked up): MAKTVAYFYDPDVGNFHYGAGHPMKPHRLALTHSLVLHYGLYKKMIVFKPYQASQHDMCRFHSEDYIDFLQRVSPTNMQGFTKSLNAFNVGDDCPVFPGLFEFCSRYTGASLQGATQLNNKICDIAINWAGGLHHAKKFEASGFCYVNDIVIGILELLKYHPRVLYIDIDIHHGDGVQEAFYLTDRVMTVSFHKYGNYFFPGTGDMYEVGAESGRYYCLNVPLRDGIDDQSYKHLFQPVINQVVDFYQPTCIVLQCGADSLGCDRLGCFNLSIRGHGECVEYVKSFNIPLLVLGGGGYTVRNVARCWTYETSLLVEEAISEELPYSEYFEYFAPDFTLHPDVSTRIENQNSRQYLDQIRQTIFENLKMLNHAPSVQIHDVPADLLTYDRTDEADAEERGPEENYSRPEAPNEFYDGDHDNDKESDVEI
CHT block – inhibits the human high affinity choline transporter; Q9GZV3; CHT-expressing cells, membrane potential dye, choline response; hits give low values; B-score at 10 µM; actives 0.86% (n = 310,000);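 active means B-score over 3 SD under the library average, and starting fluorescence ratio not unusually high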;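 further: choline stimulus applied at its EC90 after an EC20 pre-addition; B-score computed on integrated fluorescence ratio after choline addition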
PHOSPHO1 inh – PHOSPHO1 (human) inhibition | inhibition, % at 13.3 µM | recombinant PHOSPHO1, absorbance phosphatase assay | AID 1565 | actives 1.1% (n = 290,000); in the data active means inhibition above about 60%
ANO1 activ – mouse TMEM16A channel activation, primary screen; AID 623877; HEK293 TMEM16A/YFP-H148Q/I152L, iodide quench fluorescence; hits give low values; B-score at 10 µM; actives 0.3% (n = 340,000);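 active means fluorescence-ratio B-score plate-corrected deviation score at least 3 library SD below zero, with starting fluorescence score within 5 deviations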;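 further: channel opened by trigger with iodide after compound preincubation; score built on the fluorescence ratio of max minus min over baseline; more negative score means more quench and so TMEM16A activation or potentiation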
CHT PAM – allosteric activators of human choline transporter CHT | actives 0.49% (n = 310,000) | CHT-expressing cells, membrane potential dye, choline EC20; hits give high values; LV-AA mutant CHT in HEK293 cells | Q9GZV3 | B-score at 10 µM | AID 488977;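 active means initial fluorescence not abnormally high and integrated response B-score, plate-corrected, over 3 SD above library mean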
CHT activ conf – confirmation of human choline transporter (CHT) activators. shares compounds with CHT PAM. CHT-expressing cells, membrane potential dye fluorescence (FDSS); % of choline EC20–EC90 response window; HEK293 expressing CHT LV-AA mutant; choline added at its EC20. activation, % at 10 µM. actives 91% (n = 2,500);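 active means primary screen active, with duplicate mean activation above negative control mean plus 3 SD, cut at about 11% in these data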
HEK293 MP dye – counter-screen for CHT activators: effect in parental HEK293 cells; ratio readout change at 10 µM, hits read low; shares compounds with CHT PAM; membrane potential dye fluorescence (FDSS); measured after EC20 choline addition; actives 62% (n = 2,500);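 active means duplicate-averaged ratio beyond 3 SD from buffer wells, up or down, though filed actives are nearly all decreases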
* marks the source's active call; other numbers are inactive results; i = inactive; ? = inconclusive; . = no result given. Most compounds without a hit are left out; they make up all but 3.2% or so of the library.

SMILES	ANO1 block	HDAC3 inhib	CHT block	PHOSPHO1 inh	ANO1 activ	CHT PAM	CHT activ conf	HEK293 MP dye
Cc1cc(C(=O)O)ccc1N/C=C1\CCCC(C)C1=O (centres undefined)	i	5	i	-6	i	i	.	.
CCCN1C(=O)c2ccc(C(=O)Nc3cc(C)on3)cc2C1=O	i	2	i	14	i	i	21*	-27*
Cc1c2cccn2cc[n+]1C	i	-6	i	41	i	6.6*	58*	-53*
CNC(=O)c1ccc(Nc2nnc(C)c3ccccc23)cc1	i	3	i	14	i	i	47*	-48*
O=S(=O)(O)c1cccc(N=Nc2c(O)ccc3ccccc23)c1	i	12	i	-6	i	i	33*	-39*
CC(C)CN1CCN(Cc2cc(F)ccc2-n2cccn2)CC1CCO (centres undefined)	i	0	i	31	i	i	9	i
CCc1cccc(C)c1NC(=O)CN(C)Cc1ccc(Br)cc1	i	-1	i	24	i	i	24*	i
Cc1ccc(OCCC(=O)OCC(=O)Nc2ccc(C)c(S(=O)(=O)N3CCOCC3)c2)cc1	.	.	.	.	i	.	.	.
Cc1cc(=O)n2[nH]c(-c3ccc(F)cc3)cc2n1	i	-6	i	1	i	i	42*	-31*
Cc1oc2c(CN3CCCC(C)C3)c(O)ccc2c(=O)c1-c1ccccc1 (centres undefined)	i	-38	i	23	i	i	.	.
COCCCNC(=O)/C(C#N)=C/c1c(N2CCN(C)CC2)nc2ccccn2c1=O	i	-22	i	33	i	i	48*	-42*
Cc1ccc(C(C)C)c(OCC(=O)OCC(=O)NC2CC2)c1	.	2	.	.	i	.	.	.
Cc1cccn2cc(CNc3ccccc3)nc12	i	1	i	-5	i	i	31*	-26*
CC1(C)NC(=O)N(CC(=O)OCC(=O)c2ccc(F)cc2)C1=O	i	-2	i	.	i	i	.	.
Cc1cccc(NC(=O)C2=C(O)c3ccccc3N(C)S2(=O)=O)c1	i	16	i	25	i	i	-2	-28*
O=C(COC(=O)c1ccccc1NCCO)Nc1ccc(S(=O)(=O)NC2=NCCCCC2)cc1	.	.	.	.	i	.	.	.
O=c1c(-c2ccc(Cl)cc2)c[nH]n1-c1ccccc1	i	-1	i	20	i	i	.	.
Cc1ccccc1-c1nc(CN2CCC(C(=O)NCCCN3CCOCC3)CC2)c(C)o1	i	-2	i	3	i	i	40*	-26*
c1ccc(OCc2nc(-c3ccncc3)no2)cc1	i	1	i	0	i	i	.	.
CC(C)CC(c1nnnn1C(C)(C)C)N1CCN(C2CCCC2)CC1 (centres undefined)	i	-1	i	25	i	6.6*	15*	i
CN(C)CCNc1nc2c(c(=O)[nH]c(=O)n2C)n1CC(O)COc1ccc(Cl)cc1Cl (centres undefined)	i	14	i	5	i	8.9*	51*	-45*
O=C(CSc1nnnn1C1CCCCC1)Nc1ccc(F)cc1	i	1	i	48	i	i	.	.
COc1ccc(C(=O)OCC(=O)Nc2ccc(Cl)c(C(F)(F)F)c2)c(OC)c1OC	i	?	i	2	i	7.6*	4	i
CCN(CC)CCNC(=O)c1cc([N+](=O)[O-])c(N(C)C)cc1OC	i	5	i	6	i	i	.	.
CCOCCn1c(CN2CCN(C(c3ccccc3)c3ccccc3)CC2)nc2c1c(=O)n(C)c(=O)n2C	i	4	i	28	i	i	.	.
SMILES	ANO1 block	HDAC3 inhib	CHT block	PHOSPHO1 inh	ANO1 activ	CHT PAM	CHT activ conf	HEK293 MP dye
CCN(CC)CC(=O)Nc1cc(N(C)C)nc2ccccc12	i	-2	i	16	i	i	.	.
Cc1ccc(S(=O)(=O)c2cn(C)c3cc(N4CCN(C)CC4)c(F)cc3c2=O)c(C)c1	i	-34	i	-10	i	9.1*	74*	-84*
O/N=C/c1cccc[n+]1CCCCCC[n+]1ccccc1/C=N/O	i	10	i	44	i	6.4*	44*	-60*
Cc1cc(C)n2c(SCC(=O)NC3CCCC(C)C3C)nnc2n1 (centres undefined)	i	9	i	2	i	i	.	.
CCCCN(C(=O)CSc1nc2ccccc2n1CC)C1CCS(=O)(=O)C1 (centres undefined)	.	-2	.	.	i	.	.	.
Cc1nn2cnc3sc4c(c3c2nc1=O)CCCC4	i	0	i	-10	i	6.6*	40*	-46*
CCn1cc(S(=O)(=O)c2ccc(OC)cc2)c(=O)c2cc(F)c(N3CCN(C)CC3)cc21	i	-17	i	22	i	i	59*	-48*
Cc1ccc(C(=O)N2CCN(c3ncnc4c(C)csc34)CC2)cc1	i	-1	i	42	i	i	.	.
COc1ccc(C2=NN(C(C)=O)CC2c2cccc([N+](=O)[O-])c2)cc1 (centres undefined)	i	6	i	43	i	i	.	.
COc1ccc(C(CCNC(C)c2ccccc2)c2ccc(F)cc2)cc1 (centres undefined)	i	2	i	-16	i	i	44*	i
COc1ccc(/C=C/C(=O)NC(=S)NNC(=O)c2cccs2)cc1OC	i	0	i	-72	i	i	.	.
O=C(Nc1cccc(-c2csc(Nc3ccc(Cl)cc3)n2)c1)c1cc([N+](=O)[O-])cc(C(F)(F)F)c1	i	8	i	0	i	i	.	.
COc1ccccc1OCCn1cc(/C=N/NC(N)=S)c2ccccc21	i	0	i	-8	i	i	.	.
C/C(=N\NC(=O)C12CCC(C)(C(=O)O1)C2(C)C)c1ccccc1O (centres undefined)	i	10	i	16	i	i	.	.
Cc1ccc(OCC(=O)Nc2ccc(N3CCN(C(=O)c4ccco4)CC3)cc2)cc1C	i	-9	i	45	i	i	.	.
O=C(Nc1cccc(Cl)c1)C1CCCN(S(=O)(=O)c2cnc[nH]2)C1 (centres undefined)	i	7	i	-7	i	i	.	.
